# High-throughput results deposited in PubChem by National Center for Advancing Translational Sciences (NCATS).
# Sampled rows, rich in hits. Any-hit rate of the full collection: about 18%.
# TDP1 block – TDP1 (human) enzyme inhibition; Q9NUW8; recombinant TDP1, AlphaScreen DNA substrate cleavage; Potency, µM (series often up to 130 µM), for the others: at the highest dose activity change, negative = inhibition, hits mostly inhibitors; 0.28% of 350,000 active; further: nearly all actives have a fitted effect of over 40% in size
#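 Enzyme-compound mixtures sat 15 min at room temperature, followed by a 5 min reaction with 15 nM final substrate and 10 min with AlphaScreen beads. Recombinant human Tdp1 was used at 1 nM final.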
# GCN5L2 inh – GCN5L2 (KAT2A) acetyltransferase inhibition. Potency, µM (series often up to 58.9 µM), without a hit: at the top dose activity change, negative = inhibition, actives largely listed as inhibitors. 0.21% of 390,000 active. AID 504327. GCN5L2 HAT assay, ThioGlo1 CoA-SH fluorescence. Q92830
#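 Titration-based screen in which CoA formation is detected via maleimide probe ThioGlo1 (50uM) turning fluorescent on thiol reaction; substrates H3(1-25) 75uM and acetyl-CoA 70uM, GCN5L2 20nM, 20 min incubation at room temperature.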
# TDP1 cell CPT – DT40-hTDP1 cell growth loss with CPT; chicken DT40 Tdp1-/-;hTDP1 cells + 20 nM CPT, ATP luminescence, 48 h; Potency, µM (titrated, usually from 46.2 µM), without a hit: at the top dose activity change, negative = growth inhibition, hits mostly inhibitors; 12% of 420,000 active; AID 686979; further: nearly all actives have a fitted effect of over 55% in size
#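 Chicken DT40 Tdp1-/- cells complemented with human TDP1, 400 cells/well, exposed to compounds plus 20 nM camptothecin for at least 48 h at 37 C; viability read as ATP content by CellTiter-Glo luminescence.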
# PLK1 PBD block – PLK1 (human) polo-box domain binding inhibition; 2.8% of 360,000 active; P53350; AID 720504; Plk1 PBD binding of FITC phosphopeptide, fluorescence polarization; Potency, µM, for inactives: max response, negative = inhibition, hits mostly inhibitors; further: series mostly up to about 57 µM; nearly all actives have a fitted effect of over 65% in size
# Target sequence (P53350 whole entry, looked up, the tested form may be a part): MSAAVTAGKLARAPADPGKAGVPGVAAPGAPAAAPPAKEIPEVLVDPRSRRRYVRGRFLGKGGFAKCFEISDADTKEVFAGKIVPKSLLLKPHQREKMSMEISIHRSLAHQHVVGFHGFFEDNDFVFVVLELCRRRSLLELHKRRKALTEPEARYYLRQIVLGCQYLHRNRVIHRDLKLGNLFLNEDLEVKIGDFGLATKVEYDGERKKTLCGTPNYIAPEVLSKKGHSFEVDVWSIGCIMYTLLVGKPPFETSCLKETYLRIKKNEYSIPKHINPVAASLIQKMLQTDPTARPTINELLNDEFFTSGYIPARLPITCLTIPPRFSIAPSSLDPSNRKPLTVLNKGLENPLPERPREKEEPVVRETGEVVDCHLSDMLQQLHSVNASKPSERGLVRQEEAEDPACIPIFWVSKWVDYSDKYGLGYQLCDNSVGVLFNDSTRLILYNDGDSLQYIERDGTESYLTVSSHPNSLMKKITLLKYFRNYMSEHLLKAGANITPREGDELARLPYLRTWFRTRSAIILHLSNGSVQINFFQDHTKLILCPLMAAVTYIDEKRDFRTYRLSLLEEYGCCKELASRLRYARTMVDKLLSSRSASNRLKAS
# DT40 TDP1 no CPT – qHTS for Inhibitors of human tyrosyl-DNA phosphodiesterase 1 (TDP1): qHTS in cells in absence of CPT; Potency, µM (series often up to 46.2 µM), without a hit: top-dose activity change, negative = growth inhibition, usual class: inhibitors; DT40 Tdp1-/- hTDP1 cells, no CPT, ATP luminescence, 48 h; 15% of 420,000 active; AID 686978, 2013; further: nearly all actives have a fitted effect of over 55% in size
#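 Stably hTDP1-transfected Tdp1-null chicken DT40 cells were treated with library compounds minus camptothecin and grown for at least 48 hr at 37 °C, after which cellular ATP was quantified by luminescence.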
# VDR inhibitor – vitamin D3 receptor (human) inhibition; VDR-SRC2-3 peptide fluorescence polarization, 2 h; Potency, µM, for the others: max response, negative = inhibition, usual class: inhibitors; 0.93% of 400,000 active; AID 504847
#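 VDR–SRC2-3 interaction, FP format. Cmpds 23 nl via pintool, brief spin, 2 h ambient incubation.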
# Starred values were filed as active, the others as inactive; ? = inconclusive; . = no result given; [ ] = remark or other dose. The call rests on the fitted dose curve; in most records, active means well fitted curve in the direction sought with a large enough effect; inconclusive means small, poorly fitted or top-dose-only effect, or another doubt; inactive means no such curve, though single readings can be large; an effect the other way counts as inactive or inconclusive. On the % scale 0 is the no-effect control and ±100 the full control effect; potency means the concentration at half of the fitted maximal effect.
SMILES,TDP1 block,GCN5L2 inh,TDP1 cell CPT,PLK1 PBD block,DT40 TDP1 no CPT,VDR inhibitor
COc1ccccc1NC(=O)CN1CCC(n2nnc3cc(F)ccc32)CC1,9.5%,-8.0%,16.4µM*,-1.6%,?,28.2%
CCCN(C)C1CN(Cc2cn(Cc3ccc(F)cc3)nn2)S(=O)(=O)C1 (stereo unspecified),.,.,6.4%,3.6%,-8.9%,.
Cn1c(/C=N/Nc2nc3ccccc3[nH]2)nc2ccccc21,10.1%,-7.0%,?,-8.5%,29.1µM*,8.0%
O=c1[nH]c(N2CCCCC2)nc2ncn(Cc3ccccc3)c12,-2.5%,16.7%,?,26.7µM*,?,?
CCN(CC(=O)Nc1c(F)cccc1F)C(=O)c1ccc2c(c1)OCCO2,.,-2.9%,8.9%,0.1%,1.8%,4.1%
CCOC(=O)c1c(C)oc2c(F)c(F)c(F)c(F)c2c1=O,-5.3%,-24.6%,16.4µM*,-27.0%,20.6µM*,-2.1%
Cc1cc(C(O)c2ncc(-c3ccccc3C)[nH]2)ccc1F (stereo unspecified),.,.,?,-9.7%,?,.
CC(=O)NC(CCc1ccc(Cl)c(Cl)c1)c1cccc(O)c(=O)c1 (stereo unspecified),.,.,23.1µM*,-17.9%,7.31µM*,.
Cc1ccc(-c2nc3cnccn3c2Nc2ccc(C(C)C)cc2)o1,2.6%,.,?,.,10µM*,?
COc1ccc(NC(=O)Cn2c(=O)ccc3cc(S(=O)(=O)N4CCCC4)ccc32)cc1Cl,3.3%,-0.7%,16.4µM*,.,13µM*,16.5%
COc1ccc(CCNC(=O)COC(=O)c2cc(S(=O)(=O)N3CCOCC3)ccc2C)cc1OC,1.4%,-2.3%,18.4µM*,-1.0%,?,-11.3%
O=[N+]([O-])c1ccc(COc2ccc(-c3[nH]ncc3-c3ccccc3)c(O)c2)cc1,6.9%,-12.8%,?,5.1%,?,-5.8%
CC[C@H](CO)Oc1cc(NCc2cccc(N)c2)c2ncn(C(C)C)c2c1,.,.,25.9µM*,1.0%,?,.
Cc1ccccc1NC(=S)N(Cc1cccnc1)Cc1ccccc1Cl,3.7%,-8.1%,16.3%,-27.4%,-27.9%,5.0%
COC(=O)[C@@H]1C[C@H]1[C@@H](NS(=O)(=O)c1ccc(-c2ccccc2)cc1)c1ccccc1,4.5%,.,.,.,.,.
CCCSCCCNC(=O)C1CCCN(c2nn3cc(-c4ccc(OC)cc4)nc3s2)C1 (stereo unspecified),1.2%,-10.0%,20.6µM*,.,13µM*,5.1%
N#CCc1ccccc1[N+](=O)[O-],12.7%,.,.,.,.,.
CCc1nn(C(CC)C(=O)NCc2ccc(F)cc2)c(=O)c2cc3occc3n12 (stereo unspecified),0.0%,-5.3%,?,.,-19.7%,6.8%
O=C(CC1C(=O)N(c2ccc(F)cc2)C(=O)N1Cc1ccc2c(c1)OCO2)Nc1ccc(Cl)cc1 (stereo unspecified),3.8%,-7.1%,?,.,20.6µM*,7.4%
Cc1ccc(C)c(OCC(O)CN2CCC(Cc3ccccc3)CC2)c1 (stereo unspecified),6.3%,-1.7%,20.6µM*,6.0%,?,-25.9%
NC(=O)NC(CC(=O)NCc1ccc2c(c1)OCO2)c1ccccc1Cl (stereo unspecified),-1.5%[0.0935 µM],4.3%,2.3%,-0.1%,-4.8%,4.3%
O=C1C(=Cc2ccco2)CCC1=Cc1ccco1,.,.,23.1µM*,?,16.4µM*,?
CCn1c(-c2cccnc2Cl)nc2cc(Cl)c(Cl)cc21,4.2%,-1.7%,18.4µM*,-6.4%,?,-6.9%
